Reference: the supplement of paper PMC9694430
Counter-ions that a name gives are not always drawn.

Experiments:
Test in all cases: thermal shift delta Tm vs DMSO control; higher = stronger stabilization (binding)
Conditions in all cases: 12.5 µM; protein concentration 2 µM
[1] = test system: LOC_OS02G45750-cb003
Summary of the method: (§1)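 The melting temperature shift given here is a triplicate mean, measured against protein that received only DMSO. Melting temperatures came from Boltzmann fits of differential scanning fluorimetry data on E. coli-expressed, purified rice kinase domain constructs. Each 19.5 μl well contained 2 μM kinase, 100 mM potassium phosphate pH 7.5, 150 mM NaCl, 10% glycerol, 5 × SYPRO Orange and compound in DMSO. Plates were scanned from 25°C to 95°C at 0.05°C/s.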

[2] = test system: LOC_OS02G54510-cb004
Summary of the method: as §1

[3] = test system: LOC_OS03G04050-cb001
Summary of the method: as §1

[4] = test system: LOC_OS03G12390-cb001
Summary of the method: as §1

[5] = test system: LOC_OS03G27990-cb004
Summary of the method: as §1

[6] = test system: LOC_OS03G50450-cb001
Summary of the method: as §1

[7] = test system: LOC_OS03G50810-cb003
Summary of the method: as §1

[8] = test system: LOC_OS04G35114-cb001
Summary of the method: as §1

[9] = test system: T1, LOC_OS04G38480-cb003
T1 sequence (whole entry): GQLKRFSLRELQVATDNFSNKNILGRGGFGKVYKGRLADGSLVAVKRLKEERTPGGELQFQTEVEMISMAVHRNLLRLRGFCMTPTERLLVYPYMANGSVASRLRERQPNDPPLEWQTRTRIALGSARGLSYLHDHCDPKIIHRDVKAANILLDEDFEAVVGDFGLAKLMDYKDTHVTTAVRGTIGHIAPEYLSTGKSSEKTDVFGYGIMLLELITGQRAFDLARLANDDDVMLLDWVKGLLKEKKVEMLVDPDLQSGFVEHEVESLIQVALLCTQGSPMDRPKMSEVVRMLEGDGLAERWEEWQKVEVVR
Summary of the method: as §1

[10] = test system: T2, LOC_OS04G41100-cb001
T2 sequence (whole entry): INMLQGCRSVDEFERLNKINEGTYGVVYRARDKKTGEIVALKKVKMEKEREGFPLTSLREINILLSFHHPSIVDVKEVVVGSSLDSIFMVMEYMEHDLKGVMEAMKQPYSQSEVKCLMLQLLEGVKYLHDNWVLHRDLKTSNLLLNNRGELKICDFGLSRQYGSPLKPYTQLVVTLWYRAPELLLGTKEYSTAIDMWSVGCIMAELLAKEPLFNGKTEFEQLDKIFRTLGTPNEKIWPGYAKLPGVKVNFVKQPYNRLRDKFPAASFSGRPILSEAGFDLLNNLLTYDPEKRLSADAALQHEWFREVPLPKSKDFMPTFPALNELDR
Summary of the method: as §1

[11] = test system: LOC_OS04G57630-cb004
Summary of the method: as §1

[12] = test system: LOC_OS05G07850-cb002
Summary of the method: as §1

[13] = test system: LOC_OS05G16824-cb004
Summary of the method: as §1

[14] = test system: LOC_OS05G28520-cb001
Summary of the method: as §1

[15] = test system: LOC_OS05G30820-cb001
Summary of the method: as §1

[16] = test system: LOC_OS05G43570-cb004
Summary of the method: as §1

[17] = test system: LOC_OS06G16330-cb003
LOC_OS06G16330-cb003, sequence (as listed by the source): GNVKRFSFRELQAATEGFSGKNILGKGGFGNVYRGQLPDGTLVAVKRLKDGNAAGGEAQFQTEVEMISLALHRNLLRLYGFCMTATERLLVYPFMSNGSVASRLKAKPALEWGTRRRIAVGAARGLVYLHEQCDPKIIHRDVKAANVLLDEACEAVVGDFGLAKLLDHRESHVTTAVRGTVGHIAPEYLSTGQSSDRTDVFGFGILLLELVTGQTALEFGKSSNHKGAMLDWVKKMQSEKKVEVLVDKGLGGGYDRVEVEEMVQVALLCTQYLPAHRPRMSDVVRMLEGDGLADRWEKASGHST
Summary of the method: as §1

[18] = test system: T3, LOC_OS06G22820-cb001
T3 sequence (whole entry): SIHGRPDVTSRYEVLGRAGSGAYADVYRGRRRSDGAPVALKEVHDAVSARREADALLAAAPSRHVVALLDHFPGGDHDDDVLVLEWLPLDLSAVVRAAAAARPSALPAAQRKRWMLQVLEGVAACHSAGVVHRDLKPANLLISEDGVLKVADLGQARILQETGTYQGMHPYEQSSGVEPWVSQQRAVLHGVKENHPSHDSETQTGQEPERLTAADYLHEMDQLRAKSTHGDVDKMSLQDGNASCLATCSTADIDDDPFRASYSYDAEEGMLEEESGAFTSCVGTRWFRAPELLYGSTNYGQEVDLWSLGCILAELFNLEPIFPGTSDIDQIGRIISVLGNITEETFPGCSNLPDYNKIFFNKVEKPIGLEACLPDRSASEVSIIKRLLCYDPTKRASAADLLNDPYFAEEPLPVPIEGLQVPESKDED
Summary of the method: as §1

[19] = test system: LOC_OS07G06570-cb004
Summary of the method: as §1

[20] = test system: LOC_OS07G07230-cb001
Summary of the method: as §1

Row | Compound | thermal shift delta Tm [1] | thermal shift delta Tm [2] | thermal shift delta Tm [3] | thermal shift delta Tm [4] | thermal shift delta Tm [5] | thermal shift delta Tm [6] | thermal shift delta Tm [7] | thermal shift delta Tm [8] | thermal shift delta Tm [9] | thermal shift delta Tm [10] | thermal shift delta Tm [11] | thermal shift delta Tm [12] | thermal shift delta Tm [13] | thermal shift delta Tm [14] | thermal shift delta Tm [15] | thermal shift delta Tm [16] | thermal shift delta Tm [17] | thermal shift delta Tm [18] | thermal shift delta Tm [19] | thermal shift delta Tm [20]
1 | Cc1cc(O)c(-c2ccc([C@@H](C)CN)cc2)c2c1[nH]c(=O)c1sccc12 [OTS514 hydrochloride] | 0.87 °C | 1.1 °C | 0.44 °C | 0.55 °C | 0.52 °C | 0.04 °C | 0.85 °C | 1.39 °C | 1.65 °C | 3.58 °C | 0.19 °C | 5 °C | -0.88 °C | 0.49 °C | 0.55 °C | 0.45 °C | 1.74 °C | 0.65 °C | 1.65 °C | 0.6 °C
2 | Cc1ccc(F)c(NC(=O)Nc2ccc(-c3cccc4[nH]nc(N)c34)cc2)c1 [Linifanib (ABT-869)] | 0.85 °C | -0.22 °C | 0.3 °C | 3.38 °C | 1.2 °C | 0.4 °C | 0.8 °C | 2.54 °C | 0.22 °C | 1.77 °C | 0.74 °C | 4.63 °C | 1.86 °C | 0.75 °C | 0.85 °C | 0.9 °C | 3.55 °C | 0.6 °C | 0.72 °C | 0.93 °C
3 | O=C(NCCO)c1cccc(-c2cc(Nc3ccc(OC(F)(F)F)cc3)ncn2)c1 | -1.95 °C | 0.81 °C | 0.63 °C | -0.13 °C | 0.4 °C | 0.68 °C | 0.15 °C | 0.49 °C | 0.52 °C | 0.56 °C | -0.03 °C | 1.54 °C | 0.97 °C | -0.03 °C | 0.29 °C | 0.15 °C | 1.76 °C | 0.84 °C | 0.21 °C | -0.33 °C
4 | COc1ncc(-c2cc(-c3ncc(CN4C[C@@H](C)O[C@@H](C)C4)o3)c3cn[nH]c3c2)cc1NS(C)(=O)=O | 0.86 °C | 0.25 °C | 0.39 °C | -0.09 °C | 0.23 °C | 0.64 °C | 0.71 °C | 1.06 °C | 0.79 °C | 0.49 °C | 0.12 °C | 1.71 °C | -0.4 °C | 0.61 °C | 0.21 °C | 0.39 °C | -0.32 °C | 0.44 °C | 0.86 °C | 0.19 °C
5 | CNC(=O)c1ccc(C)c(-n2c(C)cc(OCc3ccc(F)cc3F)c(Br)c2=O)c1 | 0.5 °C | 0.06 °C | 0.28 °C | 0.6 °C | 0.15 °C | 0.27 °C | 0.59 °C | 0.14 °C | 0.62 °C | 0.73 °C | 0.7 °C | 0.4 °C | 0.62 °C | 0.4 °C | 0.44 °C | 0.56 °C | 0.1 °C | 0.38 °C | 0.59 °C | -0.01 °C
6 | COCC(=O)NC/C=C/c1ccc2ncnc(Nc3ccc(Oc4ccc(C)nc4)c(C)c3)c2c1 | 0.33 °C | -0.01 °C | 0.28 °C | -0.25 °C | -0.01 °C | -0.22 °C | -0.16 °C | 1.94 °C | 0.14 °C | 0.5 °C | 0.08 °C | 3.11 °C | -4.84 °C | -0.02 °C | 0.4 °C | 0.04 °C | 0.23 °C | 0.59 °C | 0.41 °C | 0.08 °C
7 | COc1ccc(-c2nc(N3CCOCC3)c3sc(CN(C)c4ncc(C(=O)NO)cn4)cc3n2)cn1 | 0.52 °C | 0.27 °C | 0.23 °C | -0.11 °C | 0.18 °C | -0.05 °C | 0.23 °C | 0.64 °C | 0.82 °C | 0.24 °C | 0 °C | 0.02 °C | -1.81 °C | 0.86 °C | 0.56 °C | 0.42 °C | -0.08 °C | 0.84 °C | 0.56 °C | 0.26 °C
8 | Cc1ccc(CNc2ncnc3ccc(-c4ccc(CO)o4)cc23)o1 | 1.72 °C | 0.02 °C | 0.46 °C | 1.65 °C | 0.24 °C | 0.03 °C | -0.19 °C | 4.83 °C | 0.75 °C | 1.05 °C | 2.38 °C | 4.33 °C | -5.36 °C | -0.16 °C | 0.29 °C | 0.04 °C | 2.56 °C | 0.43 °C | 1.5 °C | 0.62 °C
9 | Cc1c(NC(=O)c2ccc(C(C)(C)C)cc2)cccc1-c1cn(C)c(=O)c(Nc2ccc(C(=O)N3CCOCC3)cc2)n1 | 1.07 °C | 0.28 °C | 0.82 °C | 1.85 °C | 0.51 °C | 0.69 °C | 0.7 °C | 0.72 °C | 0.87 °C | 0.43 °C | 0.37 °C | 0.29 °C | 0.48 °C | 0.5 °C | 0.18 °C | 0.64 °C | 0.07 °C | 0.84 °C | 1.05 °C | -0.21 °C
10 | COc1ccc(-c2ccc3c(N4CCOC[C@@H]4C)nc(N4CCOC[C@@H]4C)nc3n2)cc1CO | 0.67 °C | 0.38 °C | 0.33 °C | -0.12 °C | 0.09 °C | 0.41 °C | 0.18 °C | 0.4 °C | -0.21 °C | 0.57 °C | -0.09 °C | 0.42 °C | -7.62 °C | 0.13 °C | 0.67 °C | 0.21 °C | 0.03 °C | 0.43 °C | 0.38 °C | 0.11 °C
11 | FC(F)(F)c1ccc(/C=C/c2nc(COc3ccc(CCCCn4ccnn4)cc3)co2)cc1 [Mubritinib (TAK 165)] | 0.54 °C | 0.1 °C | 0.37 °C | 0 °C | 0.51 °C | 0.76 °C | 0.3 °C | 0.27 °C | 0.25 °C | 0.36 °C | 0.31 °C | 0.65 °C | -1.49 °C | 0.05 °C | 0.57 °C | 0.39 °C | -0.19 °C | 0.32 °C | 0.47 °C | -1.09 °C
